Experimental data from ChEMBL document CHEMBL3988442, “University of Dundee, Small-Polar-MMV Screening Library” (2021).
For some of these results: Potency and affinity values are given separately.

Columns and labels:
Set-up in all cases: scale not given: direction of the effect not stated beside the values
[1] = molecular target: Protein translocase subunit SecA (Escherichia coli (strain K12)) (UniProt P10408); assay: Assay to Identify E. coli SecA ATPase Inhibitors; format: functional; conditions: 30 µM
[2] = molecular target: T1, Ubiquitin-activating enzyme e1, putative (Leishmania donovani (strain BPK282A1)) (UniProt E9BSI1); assay: Leishmania donovani Ubiquitin Activating Enzyme (LdE1); format: functional; conditions: 30 µM
T1 sequence (whole entry): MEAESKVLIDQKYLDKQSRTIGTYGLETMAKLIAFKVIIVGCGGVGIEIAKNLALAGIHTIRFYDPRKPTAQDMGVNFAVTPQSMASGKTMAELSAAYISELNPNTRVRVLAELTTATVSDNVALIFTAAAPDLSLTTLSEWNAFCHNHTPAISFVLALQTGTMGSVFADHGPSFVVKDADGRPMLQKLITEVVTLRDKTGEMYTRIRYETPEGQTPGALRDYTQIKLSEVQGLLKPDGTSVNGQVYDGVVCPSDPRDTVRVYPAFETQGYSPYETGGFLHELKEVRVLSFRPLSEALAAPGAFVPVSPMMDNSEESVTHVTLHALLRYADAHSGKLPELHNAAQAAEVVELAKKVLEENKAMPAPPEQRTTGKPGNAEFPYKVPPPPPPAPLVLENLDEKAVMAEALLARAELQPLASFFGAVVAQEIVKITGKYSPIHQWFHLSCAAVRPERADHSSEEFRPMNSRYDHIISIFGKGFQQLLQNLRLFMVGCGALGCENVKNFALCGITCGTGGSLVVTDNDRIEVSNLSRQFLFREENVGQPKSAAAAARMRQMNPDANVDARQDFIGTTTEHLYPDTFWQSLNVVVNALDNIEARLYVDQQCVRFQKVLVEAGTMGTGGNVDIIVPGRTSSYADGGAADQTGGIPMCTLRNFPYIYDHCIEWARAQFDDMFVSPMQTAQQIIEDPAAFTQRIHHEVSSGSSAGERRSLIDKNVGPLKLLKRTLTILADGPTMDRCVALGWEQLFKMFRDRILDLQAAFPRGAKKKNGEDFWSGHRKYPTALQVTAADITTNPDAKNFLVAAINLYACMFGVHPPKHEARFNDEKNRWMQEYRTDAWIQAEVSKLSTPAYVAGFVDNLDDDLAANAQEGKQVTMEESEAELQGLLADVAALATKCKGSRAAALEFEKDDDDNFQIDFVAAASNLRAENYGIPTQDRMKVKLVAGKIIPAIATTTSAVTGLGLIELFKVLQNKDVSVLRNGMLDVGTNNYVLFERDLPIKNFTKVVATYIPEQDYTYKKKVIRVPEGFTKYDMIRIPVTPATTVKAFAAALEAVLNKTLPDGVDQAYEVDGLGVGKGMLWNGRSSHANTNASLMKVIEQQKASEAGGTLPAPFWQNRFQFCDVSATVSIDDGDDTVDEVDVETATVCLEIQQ

[3] = molecular target: T2, Aspartate--tRNA(Asp/Asn) ligase (Mycobacterium tuberculosis (strain ATCC 25618 / H37Rv)) (UniProt P9WFW3); assay: Assay for Asp RNA synthetase-1 from Mycobacterium tuberculosis; format: functional; conditions: 30 µM; note: in the data most compounds retested in dose-response had high values
T2 sequence (whole entry): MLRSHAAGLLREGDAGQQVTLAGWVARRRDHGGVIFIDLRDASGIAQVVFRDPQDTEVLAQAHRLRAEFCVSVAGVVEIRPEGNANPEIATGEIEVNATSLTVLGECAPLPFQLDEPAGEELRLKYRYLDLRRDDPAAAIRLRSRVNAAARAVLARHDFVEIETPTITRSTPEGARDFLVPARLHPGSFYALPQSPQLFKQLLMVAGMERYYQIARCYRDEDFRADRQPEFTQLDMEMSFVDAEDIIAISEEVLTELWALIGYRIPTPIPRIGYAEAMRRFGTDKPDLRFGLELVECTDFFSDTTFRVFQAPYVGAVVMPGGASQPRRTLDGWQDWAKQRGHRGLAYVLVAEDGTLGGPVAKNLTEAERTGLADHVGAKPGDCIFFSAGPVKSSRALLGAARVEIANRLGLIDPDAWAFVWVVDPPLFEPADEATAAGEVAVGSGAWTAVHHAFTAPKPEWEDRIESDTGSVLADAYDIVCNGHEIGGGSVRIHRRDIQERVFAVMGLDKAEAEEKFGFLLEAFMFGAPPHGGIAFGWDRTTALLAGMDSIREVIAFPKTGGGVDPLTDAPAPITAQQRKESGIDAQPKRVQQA

[4] = molecular target: AMP-activated protein kinase, AMPK (Homo sapiens) (UniProt P54646+O43741+P54619+Q9UGJ0+Q9Y478+Q13131+Q9UGI9); assay: AMP-dependent Kinase enzyme assay. An in vitro enzyme assay that detects ADP turnover that is directly proportional to AMPK activity. This uses naive AMPK that is activated during the assay with MK-8722; format: functional; conditions: 30 µM
[5] = molecular target: Sialic acid-binding Ig-like lectin 9 (Homo sapiens) (UniProt Q9Y336); assay: Hs-Siglec9 ALPHAscreen SOP 20170721; conditions: 10 µM
Trypanosoma cruzi = assay: Trypanosoma cruzi phosphomannomutase and mannose-1-phosphate guanylyltransferase assay; format: functional; conditions: 10 µM
[6] = molecular target: T3, Arginase-2, mitochondrial (Homo sapiens) (UniProt P78540); assay: in vitro enzyme assay to detect the production of urea directly proportional to the activity of Arginase II; format: functional; conditions: 33.3 µM; note: in the data most compounds retested in dose-response had high values
T3 sequence (whole entry): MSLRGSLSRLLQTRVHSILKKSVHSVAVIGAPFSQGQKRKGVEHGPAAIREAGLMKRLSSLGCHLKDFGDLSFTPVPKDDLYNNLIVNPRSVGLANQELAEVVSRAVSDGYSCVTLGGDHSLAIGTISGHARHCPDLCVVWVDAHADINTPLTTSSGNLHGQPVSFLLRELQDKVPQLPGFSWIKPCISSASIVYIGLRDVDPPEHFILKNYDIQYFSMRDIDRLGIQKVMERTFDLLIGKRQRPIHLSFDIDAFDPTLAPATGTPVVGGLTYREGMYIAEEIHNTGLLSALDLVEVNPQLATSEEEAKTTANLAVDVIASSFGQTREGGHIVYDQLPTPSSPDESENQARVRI

[7] = molecular target: T4, Proteasome subunit beta (Trypanosoma cruzi) (UniProt O96673); assay: Trypanosoma cruzi proteasome chymotrypsin-like activity (TcProtChymo) assay.; note: in the data most compounds retested in dose-response had high values; format: functional; conditions: 9.37 µM
T4 sequence (whole entry): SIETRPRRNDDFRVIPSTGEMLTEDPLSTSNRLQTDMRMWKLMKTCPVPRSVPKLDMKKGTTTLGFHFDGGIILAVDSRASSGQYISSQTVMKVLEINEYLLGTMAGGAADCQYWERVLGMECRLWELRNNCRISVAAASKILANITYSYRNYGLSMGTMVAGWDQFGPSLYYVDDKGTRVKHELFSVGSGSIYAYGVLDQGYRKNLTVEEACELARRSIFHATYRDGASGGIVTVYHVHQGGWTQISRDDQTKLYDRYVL

Homo sapiens = organism: Homo sapiens; assay: To identify inhibition of the IFN signalling (Jak-Stat) pathway via expression of an eGFP reporter gene under the control of an IFN-stimulated response element (ISRE) containing MxA promoter.; format: functional; conditions: 30 µM
[8] = molecular target: Shiga toxin 2 (Escherichia coli O157:H7) (UniProt P09385+P09386); assay: E. coli 0.157:H7 Shiga Toxin SOP - stx2 screening assay; format: functional; conditions: 30 µM
[9] = molecular target: T5, Tyrosyl-tRNA synthetase, putative (Trypanosoma cruzi (strain CL Brener)) (UniProt Q4DSP6); assay: Trypanosoma cruzi tyrosyl tRNA synthetase (TcYRS) _High Tyrosine SOP; format: functional; conditions: 30 µM; note: in the data most compounds retested in dose-response had high values
T5 sequence (whole entry): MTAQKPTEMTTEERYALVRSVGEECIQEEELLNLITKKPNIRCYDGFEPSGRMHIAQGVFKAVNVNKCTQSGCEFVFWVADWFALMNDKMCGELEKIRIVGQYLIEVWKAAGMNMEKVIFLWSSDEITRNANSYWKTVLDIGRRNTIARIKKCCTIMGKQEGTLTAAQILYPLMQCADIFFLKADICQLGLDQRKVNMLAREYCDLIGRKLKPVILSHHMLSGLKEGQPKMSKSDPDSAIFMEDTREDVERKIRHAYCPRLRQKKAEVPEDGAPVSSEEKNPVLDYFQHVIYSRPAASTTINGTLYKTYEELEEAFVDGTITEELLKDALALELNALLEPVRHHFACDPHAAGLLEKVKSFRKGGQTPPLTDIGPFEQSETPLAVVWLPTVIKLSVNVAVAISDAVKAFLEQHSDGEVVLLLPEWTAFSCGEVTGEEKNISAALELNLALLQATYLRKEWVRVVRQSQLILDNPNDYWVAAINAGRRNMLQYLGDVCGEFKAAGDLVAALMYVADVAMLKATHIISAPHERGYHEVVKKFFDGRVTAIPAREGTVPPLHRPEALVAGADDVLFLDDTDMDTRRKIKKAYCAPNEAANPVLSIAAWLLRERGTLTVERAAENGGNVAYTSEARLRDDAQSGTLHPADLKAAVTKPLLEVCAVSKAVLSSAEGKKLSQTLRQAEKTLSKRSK

[10] = molecular target: T5, Tyrosyl-tRNA synthetase, putative (Trypanosoma cruzi (strain CL Brener)); assay: Trypanosoma cruzi tyrosyl tRNA synthetase (TcYRS) SOP; format: functional; conditions: 30 µM
[11] = molecular target: Chromo domain-containing protein 1 (Saccharomyces cerevisiae (strain ATCC 204508 / S288c) (Baker's yeast)) (UniProt P32657); assay: ScCHD-1 Enzyme Inhibition Assay; format: functional; conditions: 30 µM; note: in the data most compounds retested in dose-response had high values
Chromo domain-containing protein 1 (Saccharomyces cerevisiae (strain ATCC 204508 / S288c) (Baker's yeast)), sequence (P32657 whole entry, the tested form may be a part): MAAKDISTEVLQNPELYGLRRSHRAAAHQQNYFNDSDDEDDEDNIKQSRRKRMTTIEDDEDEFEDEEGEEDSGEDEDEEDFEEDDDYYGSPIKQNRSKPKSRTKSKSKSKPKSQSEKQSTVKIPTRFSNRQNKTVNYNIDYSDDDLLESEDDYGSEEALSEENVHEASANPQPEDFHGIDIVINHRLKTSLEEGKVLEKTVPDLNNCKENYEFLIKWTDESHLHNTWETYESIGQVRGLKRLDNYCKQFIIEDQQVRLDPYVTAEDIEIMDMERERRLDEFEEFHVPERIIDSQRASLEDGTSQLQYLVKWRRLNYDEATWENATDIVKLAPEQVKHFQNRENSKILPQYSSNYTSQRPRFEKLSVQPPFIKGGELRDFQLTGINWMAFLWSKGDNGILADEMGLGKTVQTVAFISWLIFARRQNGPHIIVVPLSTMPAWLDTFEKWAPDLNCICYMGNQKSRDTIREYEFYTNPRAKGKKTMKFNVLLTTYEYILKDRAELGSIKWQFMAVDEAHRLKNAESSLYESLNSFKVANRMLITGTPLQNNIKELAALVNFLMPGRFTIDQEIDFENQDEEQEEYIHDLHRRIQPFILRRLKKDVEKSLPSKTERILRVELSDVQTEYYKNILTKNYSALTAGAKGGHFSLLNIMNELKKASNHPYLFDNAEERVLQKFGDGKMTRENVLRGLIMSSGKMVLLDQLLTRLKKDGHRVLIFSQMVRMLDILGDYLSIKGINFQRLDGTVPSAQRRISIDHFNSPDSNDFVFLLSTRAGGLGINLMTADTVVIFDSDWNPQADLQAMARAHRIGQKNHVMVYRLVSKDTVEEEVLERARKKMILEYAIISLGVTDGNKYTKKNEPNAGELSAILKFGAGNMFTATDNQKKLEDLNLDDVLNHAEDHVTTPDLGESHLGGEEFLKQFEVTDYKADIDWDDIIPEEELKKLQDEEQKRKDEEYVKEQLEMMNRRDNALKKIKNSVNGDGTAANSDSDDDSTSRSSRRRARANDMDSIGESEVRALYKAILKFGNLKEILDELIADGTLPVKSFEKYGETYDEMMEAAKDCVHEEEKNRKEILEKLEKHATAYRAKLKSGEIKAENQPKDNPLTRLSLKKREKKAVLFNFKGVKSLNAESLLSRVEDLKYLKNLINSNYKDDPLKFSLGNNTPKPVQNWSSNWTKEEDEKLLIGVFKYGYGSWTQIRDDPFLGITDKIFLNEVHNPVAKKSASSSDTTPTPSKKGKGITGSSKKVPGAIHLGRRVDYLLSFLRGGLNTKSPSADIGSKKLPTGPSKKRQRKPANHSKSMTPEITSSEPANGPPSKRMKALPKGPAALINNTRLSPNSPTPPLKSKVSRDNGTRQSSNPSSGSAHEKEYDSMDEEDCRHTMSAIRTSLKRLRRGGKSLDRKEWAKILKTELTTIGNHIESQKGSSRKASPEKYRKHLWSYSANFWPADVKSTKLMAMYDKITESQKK

Protein translocase subunit SecA (Escherichia coli (strain K12)), sequence (P10408 whole entry): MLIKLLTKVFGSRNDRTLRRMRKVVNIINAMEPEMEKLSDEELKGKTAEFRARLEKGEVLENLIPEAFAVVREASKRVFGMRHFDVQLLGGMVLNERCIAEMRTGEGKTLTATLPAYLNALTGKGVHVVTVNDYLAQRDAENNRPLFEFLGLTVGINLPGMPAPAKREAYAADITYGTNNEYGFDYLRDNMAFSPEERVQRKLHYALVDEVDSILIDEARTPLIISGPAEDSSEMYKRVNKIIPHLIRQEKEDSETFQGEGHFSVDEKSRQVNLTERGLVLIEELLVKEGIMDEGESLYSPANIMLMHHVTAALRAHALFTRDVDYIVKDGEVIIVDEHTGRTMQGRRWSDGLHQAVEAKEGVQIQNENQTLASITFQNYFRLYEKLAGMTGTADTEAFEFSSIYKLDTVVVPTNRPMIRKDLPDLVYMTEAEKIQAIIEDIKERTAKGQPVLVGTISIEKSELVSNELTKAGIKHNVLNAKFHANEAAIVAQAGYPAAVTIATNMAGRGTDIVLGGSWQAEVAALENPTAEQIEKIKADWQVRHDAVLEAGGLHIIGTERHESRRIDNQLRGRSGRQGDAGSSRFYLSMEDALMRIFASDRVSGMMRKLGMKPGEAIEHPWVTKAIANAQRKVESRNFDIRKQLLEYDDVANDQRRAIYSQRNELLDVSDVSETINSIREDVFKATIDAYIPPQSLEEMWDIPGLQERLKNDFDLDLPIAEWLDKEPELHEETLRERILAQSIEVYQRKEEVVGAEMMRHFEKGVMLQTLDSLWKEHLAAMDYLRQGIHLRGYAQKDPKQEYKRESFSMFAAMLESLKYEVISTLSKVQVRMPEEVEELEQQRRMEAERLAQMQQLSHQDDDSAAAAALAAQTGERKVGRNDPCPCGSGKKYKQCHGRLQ
Sialic acid-binding Ig-like lectin 9 (Homo sapiens), sequence (Q9Y336 whole entry): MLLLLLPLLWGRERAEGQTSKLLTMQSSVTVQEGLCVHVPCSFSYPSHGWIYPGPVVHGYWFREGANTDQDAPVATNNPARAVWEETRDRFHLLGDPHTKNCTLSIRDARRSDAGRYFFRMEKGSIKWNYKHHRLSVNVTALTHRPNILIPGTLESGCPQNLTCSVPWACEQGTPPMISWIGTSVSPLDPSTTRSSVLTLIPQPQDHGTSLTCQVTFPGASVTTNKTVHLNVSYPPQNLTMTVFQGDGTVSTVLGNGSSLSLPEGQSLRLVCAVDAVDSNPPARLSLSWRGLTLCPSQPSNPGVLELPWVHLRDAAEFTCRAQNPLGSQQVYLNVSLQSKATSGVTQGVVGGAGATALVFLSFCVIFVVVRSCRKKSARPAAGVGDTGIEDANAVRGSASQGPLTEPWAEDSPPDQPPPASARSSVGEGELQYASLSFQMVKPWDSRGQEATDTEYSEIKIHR

Structure (SMILES)	Percent Effect [1]	Percent Effect [2]	Percent Effect [3]	Percent Effect [4]	Percent Effect [5]	Percent Effect (Trypanosoma cruzi)	Percent Effect [6]	Percent Effect [7]	Percent Effect (Homo sapiens)	Percent Effect [8]	Percent Effect [9]	Percent Effect [10]	Percent Effect [11]
O=C(Cc1ccccc1)N1CCN(Cc2noc(C3CC3)n2)CC1	-1.81%	11.4%	-2.26%	0.817%	1.57%	-4.62%	-3.23%	12.9%	-5.12%	0.476%	7.29%	15.2%	-22.4%
c1ccc(CN2C[C@@H]3OCCN(c4ncccn4)[C@@H]3C2)nc1	-3.31%	5.33%	-0.456%	12.4%	1.5%	-4.53%	-1.17%	-2.73%	6.09%	1.03%	6.38%	8.97%	-1.36%
CC(C)(C)n1cc(C2=CCN(CCc3ccccc3)CC2)cn1	0.726%	1.39%	-2.65%	-7.35%	-1.87%	5.93%	24.3%	14.7%	11.7%	-75.6%	6.32%	12.8%	-5.1%
Cn1cc(N2CCC3(CCN(Cc4cccnc4)C3)C2=O)cn1 (stereo unspecified)	1.77%	5.41%	-4.84%	7.18%	-13.3%	-4.79%	1.59%	25.1%	2.62%	-17%	0%	10.3%	-1.3%
Fc1cnc(N2CCO[C@H]3CN(CC4CCCC4)C[C@H]32)nc1	-2.09%	21.3%	-4.57%	-6.38%	-0.399%	3.48%	-60%	3.93%	-7.5%	-12.1%	3.12%	2.5%	-13.4%
CCN1C[C@H]2[C@@H](C1)N(S(=O)(=O)c1cccnc1)CC[C@H]2OC	-0.0411%	5.33%	1.49%	5.24%	-6.52%	-5.91%	-2.56%	4.49%	14.5%	-25%	-3.19%	-3.85%	-1.11%
CCN(Cc1cccnc1)CC1CCCO1 (stereo unspecified)	-3.64%	0%	6.87%	-3.71%	-1.05%	-5.88%	-6.82%	1.77%	3.09%	-16.3%	2.15%	2.5%	-3.4%
